Measurements: PubChem BioAssay (EPA / NIEHS)
Several values for one entry are separate records, joined by “and”; a condition that tells them apart may be missing. Equal values may be shown once. A structure can be active in one record and inactive in another. Activity calls are given as the source filed them. How the source made its calls: active means hit-call score of the fitted dose curve at least 0.9, where 1 is the maximum; inactive means score below 0.9.

Assay: ATG_PXRE_CIS: Attagene CIS-FACTORIAL HepG2 Assay for human Pregnane X Receptor Element (PXRE) (AID 2282957)
Details: HepG2 Attagene CIS-FACTORIAL PXRE reporter, mRNA; actives raise or lower the signal
In short: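 Bidirectional activity, baselined to DMSO, derived from reporter mRNA fluorescence (RT-PCR plus capillary electrophoresis) in HepG2 cells bearing cis-promoter reporter units, 24 h exposure.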

SMILES	AC50	outcome
CCSC(=O)N(CC)C1CCCCC1	12.3 µM (active)	
CCCN(CCC)N=O		inactive
C=CC(N)=O	34 µM (active)	
Clc1ccc(C(c2ccccc2Cl)C(Cl)(Cl)Cl)cc1 (stereo unspecified)	3.54 µM (active) [middle of 4 runs]	
Nn1cnnc1		inactive
CCC(C)(CC)c1cc(NC(=O)c2c(OC)cccc2OC)on1	0.202 µM (active)	
Oc1c(Cl)c(Cl)c(Cl)c(Cl)c1Cl	13.6 µM (active) and 12.2 µM (active) and 5.75 µM (active)	
CC(C)(O)C(=O)Nc1ccc([N+](=O)[O-])c(C(F)(F)F)c1	20.9 µM (active) [middle of 4 runs]	
Cc1ccccc1CO[C@@H]1C[C@@]2(C(C)C)CC[C@]1(C)O2	2.14 µM (active)	
Cc1cc(O)ccc1Cl		inactive
CC(c1ccc(O)cc1)(c1ccc(O)cc1)c1ccc(O)cc1	0.575 µM (active)	

Assay: ATG_PPRE_CIS: Attagene CIS-FACTORIAL HepG2 Assay for human Peroxisome Proliferator-activated Response Element (PPRE) (AID 2282958)
Details: HepG2 PPRE cis-element reporter, Attagene transcription factor profiling; actives raise or lower the signal
In short: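 Transcript-level reporter induction in transfected HepG2 cells after 24 h chemical exposure, quantified by fluorescence from RT-PCR products separated by capillary electrophoresis.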

SMILES	AC50	outcome
O=C(O)C(F)(F)C(F)(F)C(F)(F)C(F)(F)C(F)(F)C(F)(F)C(F)(F)C(F)(F)F	33.4 µM (active) and 89.8 µM (active) and 34 µM (active)	
CCC(=O)O[C@H]1CC[C@H]2[C@@H]3CCC4=CC(=O)CC[C@]4(C)[C@H]3CC[C@]12C		inactive
CC#Cc1cc(C)nc(Nc2ccccc2)n1		inactive
CN(C)CCO		inactive
ClC1=C(Cl)[C@]2(Cl)[C@@H]3[C@@H]4C[C@@H]([C@H]5O[C@@H]45)[C@@H]3[C@@]1(Cl)C2(Cl)Cl		inactive
ClC(Cl)=C(c1ccc(Cl)cc1)c1ccc(Cl)cc1	31.7 µM (active) and 78.5 µM (active) and 27.1 µM (active)	inactive
CC(C)(c1ccccc1)c1ccc(O)cc1	22.6 µM (active) and 33.4 µM (active)	inactive
CCOCCOC(C)=O		inactive
Oc1ccc(Cl)cc1Cl		inactive
Clc1ccc(Cl)cc1		inactive
O=C(O)C(F)(F)C(F)(F)C(F)(F)C(F)(F)C(F)(F)C(F)(F)C(F)(F)C(F)(F)C(F)(F)F	47.5 µM (active) and 14.8 µM (active)	inactive
O=C(N[C@H]1CN2CCC1CC2)c1cc2ccoc2cn1		inactive
Cc1cccc([N+](=O)[O-])c1		inactive
Cc1ccc(O)c(C)c1		inactive
Cc1cccc(C)c1N		inactive
c1cc2ccc3cccc4ccc(c1)c2c34		inactive
C1CC2OC2CC1C1CO1 (stereo unspecified)		inactive
Cc1cc2c3c(c1)C(c1ccccc1)=N[C@@H](NC(=O)c1ccncc1)C(=O)N3CC2		inactive
NS(=O)(=O)C(F)(F)C(F)(F)C(F)(F)C(F)(F)C(F)(F)C(F)(F)C(F)(F)C(F)(F)F	38.7 µM (active) and 25.8 µM (active)	inactive
CCCCCCCCCC[N+](C)(C)CCCCCCCCCC	185 µM (active)	
CCCCCCCCOC(=O)c1ccccc1C(=O)OCCCCCCCC		inactive
CCSC(=O)N(CC)C1CCCCC1		inactive
CCCN(CCC)N=O		inactive
Clc1ccc(C(c2ccccc2Cl)C(Cl)(Cl)Cl)cc1 (stereo unspecified)		inactive
Nn1cnnc1		inactive
CCC(C)(CC)c1cc(NC(=O)c2c(OC)cccc2OC)on1		inactive
Cc1ccccc1CO[C@@H]1C[C@@]2(C(C)C)CC[C@]1(C)O2	50 µM (active)	
Cc1cc(O)ccc1Cl		inactive
CC(c1ccc(O)cc1)(c1ccc(O)cc1)c1ccc(O)cc1		inactive

Assay: ATG_RORE_CIS: Attagene CIS-FACTORIAL HepG2 Assay for human RAR-related Orphan Receptor Element (RORE) (AID 2282959)
Details: HepG2 Attagene cis-factorial RORE reporter, mRNA; actives raise or lower the signal
In short: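 Multiplexed reporter assay measuring mRNA induction from a cis promoter element in transiently transfected HepG2 cells after 24 h treatment. Detection via RT-PCR and capillary electrophoresis fluorescence; DMSO serves as baseline.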

SMILES	outcome	AC50
Sc1ccccc1	inactive	
O=C(O)C(F)(F)C(F)(F)C(F)(F)C(F)(F)C(F)(F)C(F)(F)C(F)(F)C(F)(F)F	inactive	214 µM (active) and 34.7 µM (active)
CCC(=O)O[C@H]1CC[C@H]2[C@@H]3CCC4=CC(=O)CC[C@]4(C)[C@H]3CC[C@]12C	inactive	119 µM (active)
CC#Cc1cc(C)nc(Nc2ccccc2)n1		51.6 µM (active)
CN(C)CCO	inactive	
ClC1=C(Cl)[C@]2(Cl)[C@@H]3[C@@H]4C[C@@H]([C@H]5O[C@@H]45)[C@@H]3[C@@]1(Cl)C2(Cl)Cl		81.4 µM (active)
ClC(Cl)=C(c1ccc(Cl)cc1)c1ccc(Cl)cc1	inactive	
CC(C)(c1ccccc1)c1ccc(O)cc1	inactive	48.9 µM (active)
CCOCCOC(C)=O	inactive	
Oc1ccc(Cl)cc1Cl	inactive	
Clc1ccc(Cl)cc1	inactive	
O=C(O)C(F)(F)C(F)(F)C(F)(F)C(F)(F)C(F)(F)C(F)(F)C(F)(F)C(F)(F)C(F)(F)F	inactive	50.5 µM (active) and 32.8 µM (active)
O=C(N[C@H]1CN2CCC1CC2)c1cc2ccoc2cn1	inactive	
Cc1ccc(O)c(C)c1	inactive	
Cc1cccc(C)c1N	inactive	
c1cc2ccc3cccc4ccc(c1)c2c34	inactive	

SMILES	outcome	AC50
C1CC2OC2CC1C1CO1 (stereo unspecified)	inactive	
Cc1cc2c3c(c1)C(c1ccccc1)=N[C@@H](NC(=O)c1ccncc1)C(=O)N3CC2		6.95 µM (active)
NS(=O)(=O)C(F)(F)C(F)(F)C(F)(F)C(F)(F)C(F)(F)C(F)(F)C(F)(F)C(F)(F)F	inactive	78 µM (active)
CCCCCCCCCC[N+](C)(C)CCCCCCCCCC		19.8 µM (active)
CCCCCCCCOC(=O)c1ccccc1C(=O)OCCCCCCCC	inactive	
CCSC(=O)N(CC)C1CCCCC1	inactive	
CCCN(CCC)N=O	inactive	
C=CC(N)=O	inactive	
Clc1ccc(C(c2ccccc2Cl)C(Cl)(Cl)Cl)cc1 (stereo unspecified)	inactive	
Nn1cnnc1	inactive	
CCC(C)(CC)c1cc(NC(=O)c2c(OC)cccc2OC)on1	inactive	
Oc1c(Cl)c(Cl)c(Cl)c(Cl)c1Cl		24.1 µM (active) and 5.68 µM (active) and 4.77 µM (active)
CC(C)(O)C(=O)Nc1ccc([N+](=O)[O-])c(C(F)(F)F)c1	inactive	
Cc1ccccc1CO[C@@H]1C[C@@]2(C(C)C)CC[C@]1(C)O2	inactive	
Cc1cc(O)ccc1Cl	inactive	
CC(c1ccc(O)cc1)(c1ccc(O)cc1)c1ccc(O)cc1		11.1 µM (active)
